Experimental data: PubChem BioAssay (Tox21)
“And” between values parts separate entries of the source, which are not always exact repeats. Equal values may be shown once. Results filed as inconclusive are left out. Some structures have more than one record in an assay (separate samples or runs), and their calls can disagree. The source made the active and inactive calls. Unless noted, calls follow the shape of the dose curve; as a rule, active = well fitted curve in the direction sought with a large enough effect in the repeat runs; inconclusive = weak or mixed curves; inactive = no such curve, though single readings can be large; an effect the other way counts as inactive or inconclusive.

Legend:
[1] = qHTS assay to identify small molecule agonists of the progesterone receptor (PR) signaling pathway - cell viability counter screen (AID 1346799; calls by dose curve; also: nearly all actives have a fitted effect of over 45% in size)
Procedure, shortened: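 Cells (PR-UAS-bla HEK293T) are plated at 3,000/well in 2% charcoal-stripped FBS medium, rested 6 hr, dosed and incubated 16 hr at 37C. CellTiter-Glo is then added and luminescence measured after 30 min at room temperature.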

[2] = qHTS assay to identify small molecule antagonists of the TGF-beta/Smad signaling pathway - cell viability counter screen (AID 1346824); also: nearly all actives have a fitted effect of over 50% in size
Procedure, shortened: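 SBE-bla HEK 293T cells, incubated overnight, then compound plus 0.25 ng/mL TGF-beta1 (stock added) for 5 hr at 37 C. Viability was read in the same wells by CellTiter-Glo luminescence after 30 min at room temperature.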

[3] = qHTS assay to identify small molecule agonists of the TGF-beta/Smad signaling pathway - cell viability counter screen (AID 1346829); also: top concentration of the series differs between compounds; nearly all actives have a fitted effect of over 45% in size
Procedure, shortened: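 Here the cytotoxicity of library compounds is measured in SBE-bla HEK 293T cells treated for 5 hr, using CellTiter-Glo added to wells already read for the beta-lactamase reporter.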

[4] = qHTS assay to identify small molecule agonists of the TGF-beta/Smad signaling pathway (AID 1346859; active = well fitted activation curve with a large enough effect in the signal ratio in the repeat runs, not every such curve was filed as active; the % refers to the signal ratio; also: series mostly up to about 77 µM)
Procedure, shortened: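 Reporter line: HEK 293T with stably integrated SBE-controlled beta-lactamase. Compound exposure lasts 5 hr at 37 C and 5% CO2; substrate loading follows for 2 hr at room temperature, with emission read at 460 and 530 nm.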

[5] = molecular target: Thyrotropin-releasing hormone receptor (Homo sapiens) (UniProt P34981); assay: qHTS assay to identify small molecule antagonists of the thyrotropin-releasing hormone receptor (TRHR) signaling pathway (AID 1346877; active = well fitted inhibition curve with a large enough effect in the repeat runs, not every such curve was filed as active; also: series mostly up to about 51 µM)
Thyrotropin-releasing hormone receptor (Homo sapiens), sequence (P34981 whole entry, looked up): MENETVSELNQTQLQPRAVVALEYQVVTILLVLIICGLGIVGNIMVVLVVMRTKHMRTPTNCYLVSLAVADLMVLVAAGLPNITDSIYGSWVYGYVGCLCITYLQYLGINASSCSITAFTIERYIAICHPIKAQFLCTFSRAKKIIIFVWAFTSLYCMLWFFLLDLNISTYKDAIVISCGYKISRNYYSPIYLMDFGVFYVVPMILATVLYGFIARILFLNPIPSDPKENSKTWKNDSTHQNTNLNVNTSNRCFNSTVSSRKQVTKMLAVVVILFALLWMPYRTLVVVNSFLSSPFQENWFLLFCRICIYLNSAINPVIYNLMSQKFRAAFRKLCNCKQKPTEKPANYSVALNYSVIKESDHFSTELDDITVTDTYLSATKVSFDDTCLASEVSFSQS
Procedure, shortened: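 Antagonism is measured as suppression of the calcium response to 1 nM TRH in TRHR-HEK293 cells that have been dye-loaded for 2 h at 37 °C after overnight plating. Each compound is tested at 15 concentrations in triplicate.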

[6] = molecular target: Thyrotropin-releasing hormone receptor (Homo sapiens) (UniProt P34981); assay: qHTS assay to identify small molecule agonists of the thyrotropin-releasing hormone receptor (TRHR) signaling pathway (AID 1346891; calls by dose curve;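 also: HEK293 cells expressing TRHR with calcium dye readout; series mostly up to about 58 µM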)
Procedure, shortened: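 Cells: TRHR-Hek293, seeded and incubated 18 h. Dye loading: 2 h at 37 °C. Compound added from DMSO stock by pin tool. Read-out: kinetic calcium fluorescence over 3 min.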

[7] = Human pregnane X receptor (PXR) small molecule agonists, qHTS cell viability counter screen (AID 1346977); also: nearly all actives have a fitted effect of over 50% in size
Procedure, shortened: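 Cytotoxicity counter screen run in the same wells as the PXR luciferase assay, using PXR-Luc HepG2 cells in charcoal-stripped serum medium. Viability: CellTiter-Fluor fluorescence after 24hr compound treatment.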

[8] = Caspase-3/7 induction in HepG2 cells by small molecules, qHTS assay (AID 1346978); also: nearly all actives have a fitted effect of over 15% in size
Procedure, shortened: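 Wild-type HepG2 cells, 2,000/well, settled 5 hr at 37 C and 5% CO2, then compound-treated for 17 hr; caspase-3/7 activity read by luminescent Caspase-Glo 3/7 after 30 min at room temperature.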

[9] = Caspase-3/7 induction in CHO-K1 cells by small molecules, qHTS cell viability counter screen (AID 1346979); also: nearly all actives have a fitted effect of over 35% in size
Procedure, shortened: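 Cytotoxicity counter screen run in parallel with the caspase-3/7 assay: CHO-K1 cells, 16hr compound treatment at 37C, then CellTiter-Fluor for 1hr before fluorescence reading.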

[10] = Caspase-3/7 induction in CHO-K1 cells by small molecules, qHTS assay (AID 1346980); also: nearly all actives have a fitted effect of over 15% in size
Procedure, shortened: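 Wild-type CHO-K1 cells exposed to compounds for 17hr at 37 C, 5% CO2. Caspase-3/7 activity then measured by Caspase-Glo 3/7 luminescence after 30min at room temperature.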

[11] = Caspase-3/7 induction in HepG2 cells by small molecules, qHTS cell viability counter screen (AID 1346981); also: series mostly up to about 92 µM; nearly all actives have a fitted effect of over 30% in size
Procedure, shortened: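 Cell viability is measured as a cytotoxicity counter screen alongside the Caspase-Glo 3/7 readout in identical wells. Wild-type HepG2 cells are treated with test compounds for 16 hr at 37 C before CellTiter-Fluor addition and a 1-hr incubation.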

[12] = molecular target: Nuclear receptor subfamily 1 group I member 2 (Homo sapiens) (UniProt O75469); assay: Human pregnane X receptor (PXR) small molecule agonists, qHTS assay (AID 1346982); also: nearly all actives have a fitted effect of over 35% in size; also: potency is read from the fitted curve at half-maximal effect
Nuclear receptor subfamily 1 group I member 2 (Homo sapiens), sequence (O75469 whole entry, looked up): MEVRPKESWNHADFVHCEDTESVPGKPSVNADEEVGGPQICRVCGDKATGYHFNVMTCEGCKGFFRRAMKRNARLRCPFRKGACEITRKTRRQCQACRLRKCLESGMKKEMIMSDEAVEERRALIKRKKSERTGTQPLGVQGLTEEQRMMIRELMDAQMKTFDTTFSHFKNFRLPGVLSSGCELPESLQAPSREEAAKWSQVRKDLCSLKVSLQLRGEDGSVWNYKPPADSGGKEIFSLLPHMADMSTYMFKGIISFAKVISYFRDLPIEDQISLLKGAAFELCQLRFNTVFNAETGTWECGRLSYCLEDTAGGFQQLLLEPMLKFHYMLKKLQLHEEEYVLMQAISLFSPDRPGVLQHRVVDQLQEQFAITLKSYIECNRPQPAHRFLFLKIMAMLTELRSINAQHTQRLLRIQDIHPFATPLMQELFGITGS
Procedure, shortened: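 Cells: HepG2 stably carrying PXR-Luc. Medium held 5% charcoal-stripped FBS. Compounds in DMSO added after 5 hr plating, incubated 24 hr, then luminescence quantified with ONE-Glo.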

[13] = molecular target: Acetylcholinesterase (Homo sapiens) (UniProt P22303); assay: Acetylcholinesterase (AChE) small molecule antagonists: colormetric cell-based qHTS assay (AID 1347395; calls by dose curve; also: nearly all actives have a fitted effect of over 30% in size; also: potency is read from the fitted curve at half-maximal effect)
Acetylcholinesterase (Homo sapiens), sequence (P22303 whole entry, looked up): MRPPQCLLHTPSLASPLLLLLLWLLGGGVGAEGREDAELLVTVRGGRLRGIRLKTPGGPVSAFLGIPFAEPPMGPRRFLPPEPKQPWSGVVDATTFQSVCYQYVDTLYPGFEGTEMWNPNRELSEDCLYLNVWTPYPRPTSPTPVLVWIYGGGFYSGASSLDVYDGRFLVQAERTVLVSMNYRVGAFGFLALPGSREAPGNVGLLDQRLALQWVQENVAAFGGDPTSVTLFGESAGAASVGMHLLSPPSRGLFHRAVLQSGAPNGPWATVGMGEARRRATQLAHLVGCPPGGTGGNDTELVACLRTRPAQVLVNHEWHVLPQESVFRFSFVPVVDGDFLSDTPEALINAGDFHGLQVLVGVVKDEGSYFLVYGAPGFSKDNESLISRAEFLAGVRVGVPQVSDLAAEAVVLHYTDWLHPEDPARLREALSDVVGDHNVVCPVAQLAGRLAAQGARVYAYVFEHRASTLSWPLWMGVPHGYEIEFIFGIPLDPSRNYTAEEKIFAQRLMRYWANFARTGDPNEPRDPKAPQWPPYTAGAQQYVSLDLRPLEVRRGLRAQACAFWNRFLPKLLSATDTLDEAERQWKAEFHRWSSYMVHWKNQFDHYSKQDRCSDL
Procedure, shortened: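 Cells (SH-SY5Y, 2,000 per well) are seeded and left overnight at 37 C. Compound is added for 30 min, then DTNB and acetylthiocholine for a further 90 min at 37 C before absorbance-based thiocholine detection.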

[14] = molecular target: Acetylcholinesterase (Homo sapiens) (UniProt P22303); assay: Acetylcholinesterase (AChE) small molecule antagonists: enzyme-based qHTS assay (AID 1347397; calls by dose curve; also: nearly all actives have a fitted effect of over 55% in size); details: Potency: AChE enzyme activity inhibition
Procedure, shortened: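 Colorimetric DTNB read-out of thiocholine released from acetylthiocholine by recombinant human AChE (50 mU/mL as dispensed). Compounds were preincubated 30 min at RT before substrate/DTNB addition, with a 10 min RT reaction.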

[15] = molecular target: Acetylcholinesterase (Homo sapiens) (UniProt P22303); assay: Acetylcholinesterase (AChE) small molecule antagonists: fluorescence cell-based qHTS assay (AID 1347398; calls by dose curve; also: nearly all actives have a fitted effect of over 50% in size); details: Potency: AChE activity
Procedure, shortened: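 SH-SY5Y, 2,000 cells/well, attached overnight; cmpd 30 min 37 C; acetylthiocholine/Thiolite Green cocktail 40 min RT; fluorescence Ex/Em 490/520 nm.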

[16] = molecular target: Acetylcholinesterase (Homo sapiens) (UniProt P22303); assay: Acetylcholinesterase (AChE) small molecule antagonists: enzyme-based qHTS assay with human liver microsomes (AID 1347399; calls by dose curve; also: nearly all actives have a fitted effect of over 60% in size); details: Potency: qHTS inhibition
Procedure, shortened: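 Recombinant human AChE (50 mU/mL in the enzyme mix) and human liver microsomes (0.25 mg/mL final) were preincubated with compound and NADPH (0.25 mg/mL final) for 30 min at 37 C. Acetylthiocholine/DTNB was then added; thiocholine was read colorimetrically after 10 min at room temperature.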

[17] = molecular target: Cytochrome P450 2D6 (Homo sapiens) (UniProt P10635); assay: Cytochrome P450 Family 2 Subfamily D Member 6 (CYP2D6) small molecule antagonists: luciferase reporter qHTS assay (AID 1671196); also: nearly all actives have a fitted effect of over 50% in size; also: potency is read from the fitted curve at half-maximal effect
Cytochrome P450 2D6 (Homo sapiens), sequence (P10635 whole entry, looked up): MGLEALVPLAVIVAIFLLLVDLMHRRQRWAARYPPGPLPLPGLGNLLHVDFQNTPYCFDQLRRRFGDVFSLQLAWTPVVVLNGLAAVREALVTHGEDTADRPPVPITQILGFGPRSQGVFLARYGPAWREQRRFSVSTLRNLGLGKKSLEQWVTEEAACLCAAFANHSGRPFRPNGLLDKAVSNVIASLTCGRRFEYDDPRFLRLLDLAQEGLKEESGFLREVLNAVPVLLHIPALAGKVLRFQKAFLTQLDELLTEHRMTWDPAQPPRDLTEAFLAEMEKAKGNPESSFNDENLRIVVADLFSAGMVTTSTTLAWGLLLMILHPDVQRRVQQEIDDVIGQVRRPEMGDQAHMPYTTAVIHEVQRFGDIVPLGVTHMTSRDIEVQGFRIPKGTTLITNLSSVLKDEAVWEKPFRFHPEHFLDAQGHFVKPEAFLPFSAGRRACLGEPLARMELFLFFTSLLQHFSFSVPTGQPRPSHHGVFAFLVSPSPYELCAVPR
Procedure, shortened: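 Enzyme and proluciferin substrate were first combined with test chemical for 10 min at room temperature. Adding NADPH regeneration solution started a 1 h reaction, stopped with luciferin detection reagent and read by luminescence 20 min later.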

[18] = qHTS assay to identify small molecule antagonists of the progesterone receptor (PR) signaling pathway - cell viability counter screen (AID 1346798)
Procedure, shortened: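 Counter screen for cytotoxicity: viability of PR-UAS-bla HEK293T cells was measured with CellTiter-Glo luminescence following 16 hr compound exposure in the presence of R5020.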

[19] = molecular target: Nuclear receptor subfamily 1 group I member 2 (Rattus norvegicus) (UniProt Q9R1A7); assay: Rat pregnane X receptor (rPXR) activation by small molecules, qHTS assay (AID 1346983); details: rPXR luciferase reporter cells, One-Glo luminescence, 24 h; stronger effect = higher value; also: nearly all actives have a fitted effect of over 20% in size
Nuclear receptor subfamily 1 group I member 2 (Rattus norvegicus), sequence (Q9R1A7 whole entry, looked up): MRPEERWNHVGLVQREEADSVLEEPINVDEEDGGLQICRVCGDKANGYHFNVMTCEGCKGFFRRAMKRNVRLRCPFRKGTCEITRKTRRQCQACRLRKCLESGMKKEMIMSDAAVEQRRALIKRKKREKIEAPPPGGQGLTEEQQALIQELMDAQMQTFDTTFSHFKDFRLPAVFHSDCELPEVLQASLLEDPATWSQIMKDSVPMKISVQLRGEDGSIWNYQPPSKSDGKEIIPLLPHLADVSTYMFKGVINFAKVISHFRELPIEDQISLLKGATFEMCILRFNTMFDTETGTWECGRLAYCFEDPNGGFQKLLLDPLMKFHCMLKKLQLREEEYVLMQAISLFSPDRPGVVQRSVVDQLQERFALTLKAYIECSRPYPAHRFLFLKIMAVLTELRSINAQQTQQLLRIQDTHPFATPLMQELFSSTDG
Procedure, shortened: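 Cell-based rPXR activation assay: rPXR cells, 2,000 per well, rested 5hr at 37 C, then exposed to compounds in DMSO for 24 hr at 37 C. Luciferase activity read by One-Glo luminescence after 30 min at room temperature.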

[20] = molecular target: Nuclear receptor subfamily 1 group I member 2 (Homo sapiens) (UniProt O75469); assay: CYP3A4 induction through human pregnane X receptor (PXR) by small molecules, qHTS assay (AID 1346984); also: nearly all actives have a fitted effect of over 40% in size
Procedure, shortened: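 Quantitative HTS in DPX-2 cells, i.e. HepG2 transfected with PXR response element and CYP3A4-promoter luciferase. Compounds in DMSO incubated 24hr at 37C; then P450-Glo CYP3A4 substrate, 3uM final, 3hr; One-Glo luminescence.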
% is scaled to controls: 0 for no effect and ±100 for the full control effect.

CCOP(OCC)OCC
inactive and 28.3 µM (active): Potency [13]
inactive: Potency [1] | Potency [2] | outcome [3] | Potency [4] | outcome [5] | Potency [6] | Potency [7] | outcome [8] | Potency [9] | outcome [10] | Potency [11] | Potency [12] | Potency [14] | Potency [15] | Potency [16]
active: Potency [17] 91 µM and 35.6 µM

c1ccc(OP(Oc2ccccc2)Oc2ccccc2)cc1
inactive: Potency [18] | Potency [1] | outcome [3] | Potency [4] | outcome [5] | Potency [6] | Potency [7] | outcome [8] | Potency [9] | outcome [10] | Potency [13] | Potency [14] | Potency [15] | Potency [16] | Potency [17]

O=[N+]([O-])c1ccccc1
inactive: Potency [1] | Potency [2] | outcome [3] | Potency [4] | outcome [5] | Potency [6] | Potency [7] | outcome [8] | Potency [9] | outcome [10] | Potency [11] | max activation [19] 7.19% | outcome [20] | Potency [13] | Potency [14] | Potency [15] | Potency [16]
16.4 µM (active) and inactive: Potency [17]

O=C(NC(=O)c1c(F)cccc1F)Nc1cc(Cl)c(OC(F)(F)C(F)C(F)(F)F)cc1Cl (stereo not given)
inactive: Potency [18] | Potency [2] | outcome [3] | Potency [4] | outcome [5] | Potency [6] | Potency [7] | outcome [8] | Potency [9] | outcome [10] | Potency [11] | Potency [12] | max activation [19] -1.37% | outcome [20] | Potency [13] | Potency [14] | Potency [15] | Potency [16] | Potency [17]

O=c1[nH]c2ccccc2c(=O)o1
inactive: Potency [1] | Potency [2] | outcome [3] | Potency [4] | outcome [5] | Potency [6] | Potency [7] | outcome [8] | Potency [9] | outcome [10] | Potency [11] | Potency [13] | Potency [14] | Potency [15] | Potency [16] | Potency [17]

C[C@]12CC[C@H]3[C@@H](CC[C@@]45O[C@@H]4C(O)=C(C#N)C[C@]35C)[C@@H]1CC[C@@H]2O
inactive: Potency [18] | Potency [1] | outcome [3] | Potency [7] | outcome [8] | Potency [9] | outcome [10] | max activation [19] -0.29% | outcome [20] | Potency [13] | Potency [14] | Potency [15] | Potency [16] | Potency [17]

CC(C)(C)C(O)(CCc1ccc(Cl)cc1)Cn1cncn1 (stereo not given)
active: Potency [12] 27.6 µM and 9.69 µM | Potency [17] 28.6 µM and 35.6 µM
inactive: Potency [2] | outcome [3] | Potency [4] | outcome [5] | Potency [6] | Potency [7] | outcome [8] | outcome [10] | Potency [11] | Potency [13] | Potency [14] | Potency [15] | Potency [16]

CC(C)C#N
inactive: Potency [1] | Potency [2] | outcome [3] | Potency [4] | outcome [5] | Potency [6] | Potency [7] | outcome [8] | Potency [9] | outcome [10] | Potency [12] | Potency [13] | Potency [15] | Potency [16] | Potency [17]

CC(C)(C)OOC(C)(C)C
inactive: Potency [1] | Potency [2] | outcome [3] | Potency [4] | outcome [5] | Potency [6] | Potency [7] | outcome [8] | Potency [9] | outcome [10] | Potency [12] | Potency [13] | Potency [14] | Potency [15] | Potency [16] | Potency [17]

[O-][Cl+2]([O-])O
inactive: Potency [1] | Potency [2] | outcome [3] | Potency [4] | outcome [5] | Potency [6] | Potency [7] | outcome [8] | Potency [9] | outcome [10] | Potency [12] | Potency [13] | Potency [15] | Potency [16] | Potency [17]
